# Laboratory results taken from PubChem BioAssay.
# Values without a mark were called inactive. No rule for the calls is given here.
# Target: Pantothenate synthetase (Mycobacterium tuberculosis (strain ATCC 25618 / H37Rv)) (UniProt P9WIL5)
# Experiment: Recombinant Mtb pantothenate synthetase (PanC) inhibitors, coupled enzyme, confirmatory (AID 375);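 also: 0% = full reaction with vehicle and 100% = no enzyme background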
# Conditions: coupled enzyme assay; at 10 µM, stronger effect = higher value
# Pantothenate synthetase (Mycobacterium tuberculosis (strain ATCC 25618 / H37Rv)), sequence (P9WIL5 whole entry, looked up): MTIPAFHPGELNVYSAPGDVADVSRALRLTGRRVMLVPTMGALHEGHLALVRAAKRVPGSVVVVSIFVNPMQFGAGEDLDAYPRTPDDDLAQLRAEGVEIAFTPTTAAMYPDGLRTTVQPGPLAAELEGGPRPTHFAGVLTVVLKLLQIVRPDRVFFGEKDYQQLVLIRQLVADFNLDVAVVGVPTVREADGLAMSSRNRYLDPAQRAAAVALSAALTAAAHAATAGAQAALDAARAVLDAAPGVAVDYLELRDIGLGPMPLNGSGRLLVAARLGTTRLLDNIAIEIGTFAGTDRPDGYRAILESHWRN
row,SMILES,inhibition [%]
1,CC(C)(C)c1nc(CN2CCOCC2)ccc1O,1
2,CC1CCCCN1CCNC(=O)C1CCN(S(=O)(=O)c2cccc3cccnc23)CC1 (centres undefined),0
3,Cc1cc(NC(=O)C2CCCC2)nc2c1c(=O)oc1ccccc12,12
4,Nc1nnnn1NCc1cccc(OCc2ccccc2)c1,0
5,N#C/C(C(=O)N1CCOCC1)=C1/SC=C(c2ccccc2)N1c1ccccc1,7
6,COc1ccc(CNC(=O)CN(C(=O)c2ccc(CN3CCOCC3)o2)C2CCCC2)cc1,0
7,CCN1CCN(C(=O)c2cn(CCOC)c(=O)c3c2c2ccccc2n3C)CC1,1
8,O=C(Nc1nnc(COc2ccc(F)cc2)s1)c1cccs1,5
9,Cc1ccc(Cn2c(SCC(C)C)nc3c2c(=O)n(C)c(=O)n3C)cc1,3
10,COC(=O)CNC(=O)COC(=O)c1cc(Cl)cc(Cl)c1N,0
11,COc1ccc(CC(NC(C)=O)C(=O)NC2CCN(C(=O)Nc3ccc(C#N)cc3)CC2)cc1OC (centres undefined),10
12,COC(=O)c1[nH]c2ccc(F)cc2c1NS(=O)(=O)c1ccc(OC)cc1OC,14
13,COCCCNC(=O)CC(NS(=O)(=O)c1ccc(Cl)cc1)c1ccco1 (centres undefined),0
14,COc1ccccc1NC1=NC2(CCCC2)N=C(N)N1,0
15,N#Cc1nc(COc2ccccc2)oc1NCCN1CCOCC1,0
16,CCOC(=O)/C=C(\C)Sc1cc(=O)oc2ccccc12,6
17,O=C(Nc1ccc2snnc2c1)N1CCSCC1,0
18,O=C(c1ccccc1-c1ccccc1)N1CCN(c2ccccn2)CC1,0
19,Cc1cc(NC(=O)CSc2nc3ccccc3n2CC(=O)N2CCCCC2)no1,0
20,CCSCc1nnc(SCC(=O)Nc2cccc(SC)c2)n1C,4

row,SMILES,inhibition [%]
1,CSCCC(NC(=O)c1occc1C)C(=O)O (centres undefined),0
2,CCOCCCn1c(=S)[nH]c2cc3c(cc2c1=O)OCO3,0
3,COc1cccc2cc(C(=O)n3ccc(C)n3)c(=O)oc12,1
4,CCOC(=O)c1c(C)oc2c1c1c(c3ccccc32)OCN(Cc2cccnc2)C1,6
5,CCC(C)C(=O)Nc1nc2c(s1)C(=O)CC(C)(C)C2 (centres undefined),10
6,CC(=O)N1CN(C2CCCC2)Cc2c1sc1c2CCCC1,0
7,O=C(c1csc2ccccc12)n1cccn1,0
8,CCOC(=O)c1[nH]c(C)c(C(=O)NC)c1C,0
9,COC(=O)c1c(NC(=O)CSc2nnc(-c3cccnc3)n2Cc2ccco2)sc(C)c1C,0
10,CCCCc1ccc(NC(=O)N[C@H](C(=O)O)C(C)CC)cc1 (some centres undefined),0
11,O=C(COc1ccc2c(c1)OCO2)NC12CC3CC(CC(C3)C1)C2,4
12,COc1cccc(C(=O)Nc2ncc3c(n2)CC(C)CC3=O)c1 (centres undefined),5
13,Cc1ccc(NC(=O)C2CCCN(S(=O)(=O)c3cnc[nH]3)C2)cc1C (centres undefined),11
14,O=C(Nc1ccc2nn(-c3ccccc3)nc2c1)c1ccc(Br)o1,0
15,CNCCC=C1c2ccccc2CCc2ccccc21,0
16,O=C(NCCCn1ccnc1)c1cnn2c1NC(c1ccccc1)CC2C(F)(F)F (centres undefined),2
17,O=C1c2ccccc2NC(c2ccco2)N1O (centres undefined),5
18,Cc1cc(C)n2cc(CSCc3ccco3)nc2n1,2
19,CCCCN(C)Cc1c(O)ccc2c(-c3ccccc3)cc(=O)oc12,1
